Only some compounds are listed: those with a hit (about 0.91% of all), similar ones and a draw of the others.
APE1 inh = inhibitors of human APE1 endonuclease; P27695; recombinant APE1, TAMRA/BHQ-2 abasic DNA cleavage fluorescence; Potency, µM (highest dose often 65.8 µM), for inactives: at the highest dose activity change, negative = inhibition, hits mostly inhibitors; 350,000 compounds, 0.35% hits;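 also: plate controls were vehicle for no effect and reference inhibitor for full effect; nearly all actives have a fitted effect of over 55% in size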
Target sequence (P27695 whole entry, looked up): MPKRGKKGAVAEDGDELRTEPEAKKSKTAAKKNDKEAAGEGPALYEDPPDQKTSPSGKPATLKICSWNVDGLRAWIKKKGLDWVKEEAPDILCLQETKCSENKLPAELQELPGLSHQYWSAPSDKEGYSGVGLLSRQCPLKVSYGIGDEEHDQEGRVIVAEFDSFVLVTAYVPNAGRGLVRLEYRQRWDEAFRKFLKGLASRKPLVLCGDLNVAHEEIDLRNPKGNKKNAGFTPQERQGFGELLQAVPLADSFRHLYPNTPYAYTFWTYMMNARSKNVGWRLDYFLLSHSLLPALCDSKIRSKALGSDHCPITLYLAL
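Compound pre-exposure to 0.75 nM APE1, 15 min at ambient temperature. Reaction initiated with 50 nM TAMRA/BHQ-2 THF substrate, read immediately in kinetic mode, 525 nm excitation, 598 nm emission.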
BLM inh = inhibitors of human Bloom syndrome helicase BLM; P54132; recombinant BLM DNA unwinding, fluorescence dequenching; Potency, µM (titrated, usually from 56.1 µM), without a hit: top-dose activity change, negative = inhibition, usual class: inhibitors; 350,000 compounds, 0.2% hits; AID 2528;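 also: plate controls were vehicle for no effect and no enzyme for full effect; nearly all actives have a fitted effect of over 35% in size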
TRb SRC2 PPI = TRbeta-SRC2 interaction inhibition; P10828; TRbeta-SRC2 peptide binding, fluorescence polarization; receptor liganded with 1 µM T3; Potency, µM (highest dose often 106 µM), for inactives: at the top dose activity change, negative = inhibition, actives largely listed as inhibitors; 280,000 compounds, 0.065% hits; AID 1469;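 also: plate controls were bound peptide for no effect and peptide without receptor for full effect; nearly all actives have a fitted effect of over 50% in size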
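Polarization signal, normalized between peptide-alone and full complex controls, measured compound effects on T3-liganded human TRb LBD (0.6 uM) binding 20 nM Texas Red SRC2 peptide after 5 hr.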
RECQ1 inh-1 = blocks DNA unwinding by human RECQ1 | RECQ1 DNA unwinding, red fluorescence kinetic read | P46063 | Potency, µM (highest dose often 57.3 µM), for inactives: at the top dose activity, negative = inhibition, most hits filed as inhibitors | 240,000 compounds, 0.54% hits;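 also: plate controls were vehicle for no effect and no enzyme for full effect; nearly all actives have a fitted effect of over 30% in size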
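RECQ1T1 50 nM; forked duplex (20 bp + 30-nt ss tails) 200 nM, ATP 2 mM final; pH 8.0, 2 mM MgCl2, 2.5 ug/ml poly(dI-dC); 15 min compound preincubation; discontinuous kinetic read over 2 h at RT.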
TexasRed fluor = Texas Red fluorescence interference in TRb-SRC2 counter-screen; 280,000 compounds, 0.29% hits; AID 1479; TRb/SRC2 Texas Red total fluorescence interference; Potency, µM (top dose mostly 106 µM), inactives show top-dose fluorescence change, negative = quenching; active = well fitted curve in either direction with a large enough effect; inconclusive = small, poorly fitted or top-dose-only effect
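Human TRb ligand-binding domain at 0.6 uM with 20 nM Texas Red SRC2 peptide in Tris buffer containing 1 uM T3 and 5% DMSO, incubated with compound 5 h at ambient temperature. Total fluorescence (555/632 nm) calculated as parallel + 2 × perpendicular.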
WRN helicase inh = blocks human WRN helicase. Q14191. WRN helicase unwinding, fluorescent forked duplex, kinetic. Potency, µM (doses to about 114 µM), without a hit: at the top dose activity change, negative = inhibition, actives largely listed as inhibitors. 360,000 compounds, 0.46% hits. AID 651768; also: nearly all actives have a fitted effect of over 55% in size
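Kinetic red-fluorescence monitoring (525/598 nm) tracks WRN helicase activity after 100 nM fluorophore-quencher forked duplex and 2 mM ATP are added to 20 nM enzyme pretreated 15 min at room temperature with compound.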
RECQ1 conf = confirmation of human RECQ1 helicase inhibitors; 610 compounds, 28% hits; RECQ1 helicase DNA unwinding, fluorescence; shares compounds with RECQ1 inh-1; Potency, µM (highest dose often 229 µM), without a hit: top-dose activity change, negative = inhibition, usual class: inhibitors; also: nearly all actives have a fitted effect of over 45% in size
RECQ1 ADP FP = displaces ADP in a fluorescence polarization counter-screen for RECQ1 hits; shares compounds with RECQ1 inh-1; ADP fluorescence polarization displacement counterscreen; Potency, µM (titrated, usually from 228 µM), for inactives: top-dose activity change, negative = inhibition, most hits filed as inhibitors; 530 compounds, 27% hits; AID 2711; also: nearly all actives have a fitted effect of over 45% in size
RECQ1 inh-2 = blocks human RECQ1 DNA unwinding; AID 504841; Potency, µM (doses to about 119 µM), without a hit: at the highest dose activity, negative = inhibition, most hits filed as inhibitors; recombinant RECQ1 DNA unwinding, red fluorescence; shares compounds with RECQ1 inh-1; 1,100 compounds, 15% hits; also: nearly all actives have a fitted effect of over 50% in size
Starred values were filed as active, the others as inactive; ! = not confirmed by another sample; [ ] = dose if it differs, or a comment. Unless noted, calls follow the shape of the dose curve; as a rule, active = well fitted curve in the direction sought with a large enough effect; inconclusive = small, poorly fitted or top-dose-only effect, or another doubt; inactive = no such curve, though single readings can be large; an effect the other way counts as inactive or inconclusive. Unless noted, % is scaled to controls: 0 for no effect and ±100 for the full control effect; potency is read from the fitted curve at half-maximal effect.

Results for O=C(O)C(C(=O)/C=C/c1ccco1)=C1SCCS1 ?
APE1 inh: 25µM*; BLM inh: -14%; TRb SRC2 PPI: -7%; RECQ1 inh-1: inconclusive; TexasRed fluor: -10%; WRN helicase inh: inconclusive; RECQ1 inh-2: inconclusive

Results for O=C1/C(=C/c2ccco2)Oc2c1ccc(O)c2CN1CCCCC1 ?
APE1 inh: inconclusive; BLM inh: -4%; TRb SRC2 PPI: 7%; RECQ1 inh-1: inconclusive; TexasRed fluor: -4%; WRN helicase inh: inconclusive; RECQ1 inh-2: -17%

What do the screens show for `Cc1cccc(NC(=O)C2C(c3ccccc3)C2(Cl)Cl)c1` (stereo unspecified)?
APE1 inh: -3%; BLM inh: -8%; TRb SRC2 PPI: -3%; RECQ1 inh-1: inconclusive; TexasRed fluor: -1%; WRN helicase inh: -7%; RECQ1 inh-2: -14%

How did O=C(O)c1cc(-c2ccco2)nc2ccc(Br)cc12 do in these assays?
APE1 inh: 13µM*; BLM inh: -12%; TRb SRC2 PPI: 3%; RECQ1 inh-1: 3.2µM*!; TexasRed fluor: -23%; WRN helicase inh: 10µM*!; RECQ1 conf: 45µM*; RECQ1 ADP FP: inconclusive; RECQ1 inh-2: inconclusive

Results for O=C(Nc1ccc(S(=O)(=O)Nc2nccs2)cc1)c1ccc(=O)[nH]c1 ?
APE1 inh: inconclusive; BLM inh: -28%; TRb SRC2 PPI: 1%; RECQ1 inh-1: inconclusive; TexasRed fluor: -13%; WRN helicase inh: inconclusive; RECQ1 inh-2: inconclusive

Results for Cc1ccc(CNC(=O)c2cccc3c2C(=O)c2ccc(N4CCOCC4)cc2S3(=O)=O)cc1 ?
APE1 inh: 4%; WRN helicase inh: -17%

Results for O=C(CSc1nnc(-c2cccc(Cl)c2)o1)N1CCc2ccccc21 ?
BLM inh: 1%; TRb SRC2 PPI: -6%; TexasRed fluor: -2%

How did COc1cc(Br)c(CCNC(=O)c2ccco2)cc1OC do in these assays?
APE1 inh: 20%; BLM inh: -2%; TRb SRC2 PPI: 1%; RECQ1 inh-1: inconclusive; TexasRed fluor: -4%; WRN helicase inh: 12%; RECQ1 inh-2: -8%

How did CCCCC#Cc1ccc(C(=O)NNC(=O)Nc2ccccc2)o1 do in these assays?
APE1 inh: 5%; BLM inh: -8%; TRb SRC2 PPI: 2%; RECQ1 inh-1: 28µM*; TexasRed fluor: 0%; WRN helicase inh: -28%; RECQ1 inh-2: inconclusive

What do the screens show for `COc1ccc(C(=O)c2cn(CC(=O)Nc3ccc4c(c3)OCO4)c3ccc(OC)cc3c2=O)cc1`?
BLM inh: -19%; TRb SRC2 PPI: -3%; TexasRed fluor: -1%

Results for Nc1ccc(N2CCOCC2)c2nonc12 ?
APE1 inh: inconclusive; BLM inh: 32µM*; TRb SRC2 PPI: inconclusive; RECQ1 inh-1: inconclusive; TexasRed fluor: -7%; WRN helicase inh: -21%; RECQ1 inh-2: 0%

What do the screens show for `COc1ccc(NS(=O)(=O)c2ccc(O)c(NC(=O)c3cc4c(C)nn(-c5ccc(F)cc5)c4s3)c2)cc1`?
APE1 inh: inconclusive; BLM inh: 28µM*; TRb SRC2 PPI: inconclusive; RECQ1 inh-1: inconclusive; TexasRed fluor: inconclusive; WRN helicase inh: inconclusive; RECQ1 inh-2: inconclusive

What do the screens show for `CC(C)(C)C(=O)Cn1ncc(Cl)c(Cl)c1=O`?
APE1 inh: 0%; BLM inh: -4%; TRb SRC2 PPI: -1%; RECQ1 inh-1: -1%; TexasRed fluor: 1%; WRN helicase inh: -3%

Results for Cc1ccc(S(=O)(=O)/N=C2/NC(=O)/C(=C/c3cccnc3)S2)cc1 ?
APE1 inh: 5%; BLM inh: -3%; TRb SRC2 PPI: -5%; RECQ1 inh-1: -12%; TexasRed fluor: -5%; WRN helicase inh: inconclusive

How did CC1CCN(S(=O)(=O)c2ccc(NC(=O)N3c4ccccc4Sc4ccccc43)cc2)CC1 do in these assays?
APE1 inh: 1%; BLM inh: -5%; TRb SRC2 PPI: -7%; RECQ1 inh-1: -13%; TexasRed fluor: -4%; WRN helicase inh: 2%; RECQ1 conf: -10%; RECQ1 ADP FP: 42%

How did CCN(C[C@H]1N[C@@](CC)(C(=O)OC)[C@H]2C(=O)N(C)C(=O)[C@@H]12)C(=O)COc1ccccc1 do in these assays?
APE1 inh: 30%; WRN helicase inh: -1%

Results for C=CCNc1nc(N)c([N+](=O)[O-])c(Nc2ccccc2OC)n1 ?
APE1 inh: 3%; BLM inh: -4%; WRN helicase inh: -6%

What do the screens show for `CC(=O)c1sc(NC(=O)C2CCN(C(=O)c3ccc(F)cc3)CC2)nc1-c1ccccc1`?
APE1 inh: -14%; WRN helicase inh: 0%

What do the screens show for `COc1cccc(F)c1C(=O)NC(=O)Nc1ccc2nc(C)oc2c1`?
APE1 inh: inconclusive; BLM inh: -6%; TRb SRC2 PPI: -26%; RECQ1 inh-1: 35µM*; TexasRed fluor: inconclusive; WRN helicase inh: 8%; RECQ1 inh-2: 26%

Results for Cc1cc(C2C(=O)c3ccccc3C2=O)c(C)c(C)c1C ?
APE1 inh: -12%; BLM inh: -4%; WRN helicase inh: 6%

What do the screens show for `O=C(NN1C(=O)/C(=C/c2ccc(O)cc2)SC1=S)c1cccc(O)c1`?
APE1 inh: 33%; BLM inh: -9%; WRN helicase inh: -8%[11.6 µM]

From PubChem BioAssay
